According to PubChem BioAssay (NCI):
About 83,000 compounds went through this panel and 20% of them were active in at least one assay; those are over-represented in the sample as a whole.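 Cell lines were cultured in 96-well plates, exposed to a single compound concentration, and assessed for percent growth 48 hours later.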 Active and inactive are the calls of the source. Rule for the calls: active = growth percent below 10; inactive = the rest.

Columns and labels:
Assay in all cases: NCI-60 one-dose screen, 48 h (100 = growth as untreated, 0 = no growth, -100 = all killed)
Conditions in all cases: 10 µM unless noted
SR leukemia = tested on: SR leukemia
RPMI-8226 leukemia = tested on: RPMI-8226 leukemia
OVCAR-8 ovarian = tested on: OVCAR-8 ovarian
OVCAR-5 ovarian = tested on: OVCAR-5 ovarian
OVCAR-4 ovarian = tested on: OVCAR-4 ovarian
SK-OV-3 ovarian = tested on: SK-OV-3 ovarian
IGROV1 ovarian = tested on: IGROV1 ovarian
OVCAR-3 ovarian = tested on: OVCAR-3 ovarian
HS 578T breast = tested on: HS 578T breast
NCI/ADR-RES ovarian = tested on: NCI/ADR-RES ovarian
T-47D breast = tested on: T-47D breast
BT-549 breast = tested on: BT-549 breast
MDA-MB-435 melanoma = tested on: MDA-MB-435 melanoma
SW-620 colon = tested on: SW-620 colon
MCF7 breast = tested on: MCF7 breast
HCT-116 colon = tested on: HCT-116 colon
HCC-2998 colon = tested on: HCC-2998 colon
KM12 colon = tested on: KM12 colon

Measured: growth

O=C(CCCCNC(=O)c1cc(=O)c(O)co1)Nc1ccccc1
inactive: SR leukemia 14.3% | RPMI-8226 leukemia 50.4% | OVCAR-8 ovarian 93.6% | OVCAR-5 ovarian 119% | OVCAR-4 ovarian 79.3% | SK-OV-3 ovarian 119% | IGROV1 ovarian 99% | OVCAR-3 ovarian 47.4% | HS 578T breast 92.9% | NCI/ADR-RES ovarian 87% | T-47D breast 34.6% | BT-549 breast 98.4% | MDA-MB-435 melanoma 98.1% | SW-620 colon 45.8% | MCF7 breast 66.1% | HCT-116 colon 30% | HCC-2998 colon 110% | KM12 colon 99.7%

CCSC1=CC(=O)c2ccccc2C1=O
active: OVCAR-4 ovarian -95.2% | OVCAR-3 ovarian -26.7% | T-47D breast -41.9% | HCT-116 colon 2.56%
inactive: SR leukemia 37.6% | RPMI-8226 leukemia 45.7% | OVCAR-8 ovarian 49.4% | OVCAR-5 ovarian 116% | SK-OV-3 ovarian 95.6% | IGROV1 ovarian 59.5% | HS 578T breast 94.8% | NCI/ADR-RES ovarian 71.8% | BT-549 breast 91.4% | MDA-MB-435 melanoma 80.2% | SW-620 colon 54.9% | MCF7 breast 12.9% | HCC-2998 colon 117% | KM12 colon 93.8%

Cn1ncc2ccc(-c3nc(-c4ccccc4)[nH]c3-c3n[nH]c(=O)n3C3CC3)cc21
inactive: SR leukemia 82.9% | RPMI-8226 leukemia 94% | OVCAR-8 ovarian 99% | OVCAR-5 ovarian 98% | OVCAR-4 ovarian 93.6% | SK-OV-3 ovarian 94.5% | IGROV1 ovarian 111% | OVCAR-3 ovarian 107% | HS 578T breast 100% | NCI/ADR-RES ovarian 107% | T-47D breast 82.7% | BT-549 breast 106% | MDA-MB-435 melanoma 100% | SW-620 colon 100% | MCF7 breast 90.2% | HCT-116 colon 86.3% | HCC-2998 colon 103% | KM12 colon 99.2%

CCOC(=O)/C=C/c1c(C)[nH]c(=O)[nH]c1=O
inactive: SR leukemia 69.6% | RPMI-8226 leukemia 110% | OVCAR-8 ovarian 83.2% | OVCAR-5 ovarian 71.8% | OVCAR-4 ovarian 97.5% | SK-OV-3 ovarian 99.4% | IGROV1 ovarian 112% | OVCAR-3 ovarian 118% | HS 578T breast 105% | NCI/ADR-RES ovarian 81.9% | T-47D breast 102% | BT-549 breast 99.1% | MDA-MB-435 melanoma 109% | SW-620 colon 56.7% | HCT-116 colon 53% | HCC-2998 colon 107% | KM12 colon 93.4%

CCn1cc(C(=O)NN=C2CCCCCC2)c(=O)c2ccc(C)nc21
inactive: SR leukemia 85.8% | RPMI-8226 leukemia 88.1% | OVCAR-8 ovarian 92.5% | OVCAR-5 ovarian 92.6% | OVCAR-4 ovarian 79.6% | SK-OV-3 ovarian 98.2% | IGROV1 ovarian 81.5% | OVCAR-3 ovarian 86.2% | HS 578T breast 80.1% | NCI/ADR-RES ovarian 89.4% | T-47D breast 77.2% | BT-549 breast 83% | MDA-MB-435 melanoma 83.9% | SW-620 colon 91.2% | MCF7 breast 77.2% | HCT-116 colon 77.7% | HCC-2998 colon 99.1% | KM12 colon 87.6%

COc1cc(/C=C\c2cc(/C=C\c3ccc(O)c(OC)c3)n(C(=O)CNc3ccc(Cl)cc3)n2)ccc1O
inactive: RPMI-8226 leukemia 17.4% | OVCAR-8 ovarian 28.2% | OVCAR-5 ovarian 86.9% | OVCAR-4 ovarian 56.6% | SK-OV-3 ovarian 21.1% | IGROV1 ovarian 36.7% | OVCAR-3 ovarian 22.9% | HS 578T breast 30% | NCI/ADR-RES ovarian 21% | T-47D breast 31% | BT-549 breast 24.3% | SW-620 colon 24.9% | MCF7 breast 13.8% | HCC-2998 colon 48.6% | KM12 colon 20.2%
active: SR leukemia 3.39% | MDA-MB-435 melanoma -7.11% | HCT-116 colon 7.69%

CCCCCCCCn1ccc2cc(NC(=O)Cn3cc(CN4CCCCCC4)nn3)ccc21
inactive: OVCAR-8 ovarian 30% | OVCAR-5 ovarian 35.6% | OVCAR-4 ovarian 51% | SK-OV-3 ovarian 97.6% | IGROV1 ovarian 52.2% | OVCAR-3 ovarian 10.1% | HS 578T breast 65.7% | NCI/ADR-RES ovarian 55.1% | BT-549 breast 96.8%
active: SR leukemia -13.1% | RPMI-8226 leukemia -9.08% | T-47D breast -47.4% | MDA-MB-435 melanoma -85.3% | SW-620 colon -78.3% | MCF7 breast -23.2% | HCT-116 colon -77.3% | HCC-2998 colon -80.9% | KM12 colon -27.8%

COc1cc(C(=O)c2c(N)ncn2-c2ccccc2)cc(OC)c1OC
inactive: SR leukemia 122% | RPMI-8226 leukemia 136% | OVCAR-8 ovarian 101% | OVCAR-5 ovarian 102% | OVCAR-4 ovarian 101% | SK-OV-3 ovarian 95.4% | IGROV1 ovarian 88.1% | OVCAR-3 ovarian 99.2% | HS 578T breast 98.5% | NCI/ADR-RES ovarian 82.5% | T-47D breast 101% | BT-549 breast 98.8% | MDA-MB-435 melanoma 43.8% | SW-620 colon 88.1% | HCT-116 colon 90.3% | HCC-2998 colon 99.6% | KM12 colon 72.4%

CCCCc1oc2ccccc2c1C(=O)c1ccc(O)cc1
inactive: SR leukemia 31% | RPMI-8226 leukemia 42.5% | OVCAR-8 ovarian 82.2% | OVCAR-5 ovarian 84.3% | OVCAR-4 ovarian 68.2% | SK-OV-3 ovarian 94.4% | IGROV1 ovarian 79.6% | OVCAR-3 ovarian 94.3% | HS 578T breast 83.2% | NCI/ADR-RES ovarian 76.1% | T-47D breast 75.3% | BT-549 breast 70.1% | MDA-MB-435 melanoma 52.2% | SW-620 colon 99.8% | MCF7 breast 104% | HCT-116 colon 83.2% | HCC-2998 colon 460% | KM12 colon 76.4%

CC(C)c1ccc(NC(=O)Nc2ccc(NC(=O)c3ccccc3N)cc2)cc1
inactive: SR leukemia 17.9% | OVCAR-8 ovarian 61.5% | OVCAR-5 ovarian 60.5% | OVCAR-4 ovarian 59.4% | SK-OV-3 ovarian 46.8% | IGROV1 ovarian 72.6% | OVCAR-3 ovarian 49% | NCI/ADR-RES ovarian 89.5% | T-47D breast 38.2% | BT-549 breast 77% | MDA-MB-435 melanoma 46.5% | SW-620 colon 54.1% | HCT-116 colon 51.8% | HCC-2998 colon 23.5% | KM12 colon 29.8%
active: RPMI-8226 leukemia -0.137% | HS 578T breast -3.9%

CC/C(Cc1ccccc1)=C(\c1ccc(OCCN2CCCCCC2)cc1)c1ccc(OC(=O)NCc2ccccc2)cc1
inactive: RPMI-8226 leukemia 30.8% | OVCAR-8 ovarian 58.9% | OVCAR-5 ovarian 80.9% | OVCAR-4 ovarian 57% | SK-OV-3 ovarian 88.6% | IGROV1 ovarian 63.5% | OVCAR-3 ovarian 89.8% | HS 578T breast 78.6% | NCI/ADR-RES ovarian 74% | T-47D breast 40.9% | BT-549 breast 81.9% | MDA-MB-435 melanoma 79.6% | SW-620 colon 64.5% | MCF7 breast 13.7% | HCC-2998 colon 65.2% | KM12 colon 67.9%
active: SR leukemia -21.1% | HCT-116 colon 2.8%

O=C1/C(=C/c2ccc(C(F)(F)F)cc2)COc2ccc(O)cc21
inactive: OVCAR-8 ovarian 76.4% | OVCAR-5 ovarian 96.5% | OVCAR-4 ovarian 82.7% | SK-OV-3 ovarian 116% | IGROV1 ovarian 82.5% | OVCAR-3 ovarian 94.8% | HS 578T breast 95.8% | NCI/ADR-RES ovarian 94.3% | T-47D breast 78% | BT-549 breast 72.8% | MDA-MB-435 melanoma 87.7% | HCT-116 colon 33.2% | HCC-2998 colon 94.1%
active: SR leukemia 9.82% | RPMI-8226 leukemia -23.2% | SW-620 colon 1.98%

CCCCCSB(SCCCCC)c1ccccc1
inactive: SR leukemia 98.5% | RPMI-8226 leukemia 100% | OVCAR-8 ovarian 97% | OVCAR-5 ovarian 101% | OVCAR-4 ovarian 100% | SK-OV-3 ovarian 104% | IGROV1 ovarian 97.1% | OVCAR-3 ovarian 109% | HS 578T breast 109% | NCI/ADR-RES ovarian 98.4% | T-47D breast 94.3% | BT-549 breast 105% | MDA-MB-435 melanoma 103% | SW-620 colon 100% | MCF7 breast 104% | HCT-116 colon 106% | HCC-2998 colon 88.7% | KM12 colon 107%

C[C@@H](CO)[C@@H]1CC[C@]2(C(=O)N3CCN(C)CC3)CC[C@]3(C)[C@H](CC[C@@H]4[C@@]5(C)CC[C@H](O)C(C)(C)[C@@H]5CC[C@]43C)[C@@H]12
inactive: RPMI-8226 leukemia 38.2% | OVCAR-8 ovarian 80.3% | OVCAR-5 ovarian 101% | OVCAR-4 ovarian 78.3% | SK-OV-3 ovarian 108% | IGROV1 ovarian 74% | OVCAR-3 ovarian 87.7% | HS 578T breast 85.2% | NCI/ADR-RES ovarian 84.5% | T-47D breast 76.7% | BT-549 breast 75.8% | MDA-MB-435 melanoma 75.8% | SW-620 colon 51.5% | HCT-116 colon 16.7% | HCC-2998 colon 105%
active: SR leukemia -12.4%

Cc1cc(N2CCCCC2)nc(N2CCN(CC(=O)Nc3ccc4c(ccn4Cc4ccccc4)c3)CC2)n1
inactive: SR leukemia 64% | RPMI-8226 leukemia 53.4% | OVCAR-8 ovarian 36.6% | OVCAR-5 ovarian 88.7% | OVCAR-4 ovarian 54.2% | SK-OV-3 ovarian 62.3% | IGROV1 ovarian 64.5% | OVCAR-3 ovarian 68.7% | HS 578T breast 66.7% | NCI/ADR-RES ovarian 47.9% | T-47D breast 32.8% | BT-549 breast 82.7% | MDA-MB-435 melanoma 77.8% | SW-620 colon 73.6% | HCT-116 colon 43.6% | HCC-2998 colon 93.3% | KM12 colon 49.1%

Nc1c(C(=O)Nc2ccccn2)sc2nc3c(cc12)C(O)CCC3 (stereo not drawn)
inactive: SR leukemia 14.4% | OVCAR-8 ovarian 36.5% | OVCAR-5 ovarian 46.7% | OVCAR-4 ovarian 59.4% | SK-OV-3 ovarian 17.4% | IGROV1 ovarian 47.9% | NCI/ADR-RES ovarian 17.7% | T-47D breast 15% | BT-549 breast 58.2% | SW-620 colon 21.8% | MCF7 breast 13.2% | HCT-116 colon 30.5% | HCC-2998 colon 70.7% | KM12 colon 18.3%
active: RPMI-8226 leukemia 2.23% | OVCAR-3 ovarian -19.1% | HS 578T breast 6.09% | MDA-MB-435 melanoma -44.6%

CCN(CC)c1ccc(/C=N\NC(=O)c2cccc(Nc3ccnc(C(F)(F)F)c3)c2)c(O)c1
inactive: SR leukemia 131% | OVCAR-8 ovarian 37.3% | OVCAR-5 ovarian 48.6% | OVCAR-4 ovarian 18.8% | SK-OV-3 ovarian 19.5% | IGROV1 ovarian 79.9% | OVCAR-3 ovarian 30.9% | HS 578T breast 57.8% | NCI/ADR-RES ovarian 29.4% | T-47D breast 15.1% | BT-549 breast 28.8% | MDA-MB-435 melanoma 15.4% | SW-620 colon 35.4% | MCF7 breast 16.1% | HCT-116 colon 26.5% | HCC-2998 colon 60.1% | KM12 colon 23%
active: RPMI-8226 leukemia 6.52%
